This passage reports growth inhibition, inhibition and outcome results from PubChem BioAssay.

A short description of test [1]: antimalarial activity against Dd2 strain (AID 2302;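 active = growth inhibition above 50% at the single 2 µM test dose, taken to imply half-maximal potency below 2 µM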;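 note: 0% = DMSO untreated growth and 100% = chloroquine plus artemisinin killed control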). As to conditions: P. falciparum Dd2 in RBCs, LDH growth readout, 72 h; at 2 µM; stronger effect = higher value.
Test [2] in a line: human hepatoma cell viability loss – ATP luminescence, cytotoxicity control for P. falciparum antimalarial project, primary screen (AID 2303;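 active = inhibition above 50%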;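 note: 0% = DMSO wells and 100% = digitonin-killed cells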). As to conditions: HepG2 viability, 24-48 h, at 10 µM, stronger effect = higher value.
Test [3] addresses L-lactate dehydrogenase (Plasmodium falciparum (isolate CDC / Honduras)) (UniProt Q27743). Description: PfLDH activity inhibition – cell lysate, 3D7 strain, counter-screen for P. falciparum growth inhibition project (AID 2304).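 Note: 0% = vehicle and 100% = reference inhibitor.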 To be noted: P. falciparum 3D7 crude extract, LDH APAD/NBT absorbance; at 2 µM; stronger effect = higher value.
Test [4] is described as follows: inhibition of 3D7 malaria parasite growth – strain 3D7 (AID 2306).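 Note: 0% = DMSO wells and 100% = chloroquine plus artemisinin control wells.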 To be noted: P. falciparum 3D7 erythrocytic growth, LDH absorbance, 72 h; at 2 µM; stronger effect = higher value.
The target in test [5] is Calcium-dependent protein kinase 1 (Plasmodium falciparum (isolate 3D7)) (UniProt P62344). Description: PfCDPK1 kinase inhibitors, biochemical, TCAMS library (AID 1159585; cut-off not given, nearly all actives have IC50 up to about 0.98 µM;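 note: inhibitors leave more ATP so luminescence rises with inhibition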). To be noted: recombinant PfCDPK1, Kinase-Glo ATP depletion luminescence. (In Kinase-Glo more light means more ATP remaining.)
Sequence of Calcium-dependent protein kinase 1 (Plasmodium falciparum (isolate 3D7)) (P62344 whole entry, looked up): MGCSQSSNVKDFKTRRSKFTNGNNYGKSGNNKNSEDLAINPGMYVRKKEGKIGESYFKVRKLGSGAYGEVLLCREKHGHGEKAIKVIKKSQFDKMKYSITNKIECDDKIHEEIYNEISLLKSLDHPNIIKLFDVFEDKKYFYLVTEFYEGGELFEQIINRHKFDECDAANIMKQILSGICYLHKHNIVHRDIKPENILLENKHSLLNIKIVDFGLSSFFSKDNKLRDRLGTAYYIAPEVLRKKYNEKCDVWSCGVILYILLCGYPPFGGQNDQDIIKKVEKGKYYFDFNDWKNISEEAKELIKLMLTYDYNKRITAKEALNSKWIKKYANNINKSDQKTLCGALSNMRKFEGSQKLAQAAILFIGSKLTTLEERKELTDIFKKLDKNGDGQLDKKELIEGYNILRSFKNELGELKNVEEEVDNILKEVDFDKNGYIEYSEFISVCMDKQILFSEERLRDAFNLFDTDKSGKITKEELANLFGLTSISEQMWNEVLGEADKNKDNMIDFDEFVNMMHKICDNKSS
Test [6] addresses Plasmodium falciparum protein kinase 6 (PK6, PF3D7_1337100) (UniProt Q8IDW1). Nature of the test: PfPK6 kinase inhibitors, biochemical, TCAMS library (AID 1159586). As to conditions: recombinant PfPK6, Kinase-Glo ATP depletion luminescence.
The target of test [7] is Protein kinase 7 (PK7), Plasmodium falciparum 3D7 (PF3D7_0213400) (UniProt Q7YTF7). Description: inhibition of Plasmodium PK7 catalytic activity – biochemical, TCAMS antimalarial set, Kinase-Glo luminescence (AID 1159587). To be noted: recombinant PfPK7, Kinase-Glo ATP depletion luminescence.
Sequence of Protein kinase 7 (PK7), Plasmodium falciparum 3D7 (PF3D7_0213400) (Q7YTF7 1-343): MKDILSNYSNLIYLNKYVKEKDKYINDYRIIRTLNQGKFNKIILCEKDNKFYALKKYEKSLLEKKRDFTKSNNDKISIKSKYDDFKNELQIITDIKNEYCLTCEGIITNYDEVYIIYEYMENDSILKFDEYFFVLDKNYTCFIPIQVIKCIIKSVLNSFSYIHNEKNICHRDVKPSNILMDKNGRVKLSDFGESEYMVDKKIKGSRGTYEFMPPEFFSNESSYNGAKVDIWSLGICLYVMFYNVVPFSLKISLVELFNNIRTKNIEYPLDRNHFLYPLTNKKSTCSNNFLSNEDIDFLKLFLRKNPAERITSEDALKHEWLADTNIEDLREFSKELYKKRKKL
In test [8] the target is Calcium-dependent protein kinase 4 (Plasmodium falciparum (isolate 3D7)) (UniProt Q8IBS5). Description: PfCDPK4 kinase inhibitors, biochemical, TCAMS library (AID 1159588; cut-off not given, nearly all actives have IC50 up to about 0.91 µM). As to conditions: recombinant PfCDPK4, Kinase-Glo ATP depletion luminescence.
Sequence of Calcium-dependent protein kinase 4 (Plasmodium falciparum (isolate 3D7)) (Q8IBS5 whole entry, looked up): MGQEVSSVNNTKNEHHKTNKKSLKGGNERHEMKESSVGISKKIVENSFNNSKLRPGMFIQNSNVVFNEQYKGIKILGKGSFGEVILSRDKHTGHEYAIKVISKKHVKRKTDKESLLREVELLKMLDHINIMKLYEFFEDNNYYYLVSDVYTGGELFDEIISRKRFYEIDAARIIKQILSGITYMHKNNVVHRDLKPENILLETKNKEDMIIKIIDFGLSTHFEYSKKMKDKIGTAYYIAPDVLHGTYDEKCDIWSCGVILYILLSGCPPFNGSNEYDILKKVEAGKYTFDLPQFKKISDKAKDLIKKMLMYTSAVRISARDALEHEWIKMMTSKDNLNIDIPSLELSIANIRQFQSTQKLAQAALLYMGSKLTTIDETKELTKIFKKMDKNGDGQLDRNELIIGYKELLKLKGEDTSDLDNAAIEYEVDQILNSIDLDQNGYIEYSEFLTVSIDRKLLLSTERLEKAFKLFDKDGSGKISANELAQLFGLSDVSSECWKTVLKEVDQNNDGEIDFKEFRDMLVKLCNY

Unmarked numbers belong to inactive results. For some of these results: Measured potencies and affinities stand elsewhere. Activity calls are given as the source filed them. Unless noted, the rule behind the calls is not given here.

Sequence of L-lactate dehydrogenase (Plasmodium falciparum (isolate CDC / Honduras)) (Q27743 whole entry, looked up): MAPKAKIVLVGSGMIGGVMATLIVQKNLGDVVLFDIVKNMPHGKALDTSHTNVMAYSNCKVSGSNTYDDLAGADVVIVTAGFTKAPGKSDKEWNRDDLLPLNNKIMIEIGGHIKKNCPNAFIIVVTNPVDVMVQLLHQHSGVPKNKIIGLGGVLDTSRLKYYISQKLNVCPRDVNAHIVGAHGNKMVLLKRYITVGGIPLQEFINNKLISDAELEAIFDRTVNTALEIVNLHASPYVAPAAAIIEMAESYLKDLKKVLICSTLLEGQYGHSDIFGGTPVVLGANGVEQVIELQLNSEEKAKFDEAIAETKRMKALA
Sequence of Plasmodium falciparum protein kinase 6 (PK6, PF3D7_1337100) (Q8IDW1 1-305): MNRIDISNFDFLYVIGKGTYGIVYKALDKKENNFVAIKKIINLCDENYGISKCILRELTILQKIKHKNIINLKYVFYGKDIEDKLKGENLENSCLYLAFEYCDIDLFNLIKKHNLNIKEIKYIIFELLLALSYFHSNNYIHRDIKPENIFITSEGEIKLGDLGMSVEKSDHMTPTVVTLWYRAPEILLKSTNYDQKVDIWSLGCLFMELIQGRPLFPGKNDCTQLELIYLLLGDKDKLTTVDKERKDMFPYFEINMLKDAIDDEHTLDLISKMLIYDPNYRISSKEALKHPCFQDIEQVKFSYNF

Turning to `Cc1cccc(C)c1NC1=NC(=S)N(c2cccc(Cl)c2)C12CCC(C(C)(C)C)CC2` (stereo not given), the results for the growth inhibition in test [1] and in test [4] were 53% (active) and 87% (active), respectively. For the same molecule, the values for the inhibition in test [2] and in test [3] were 4% and -14%, respectively. Besides, the result in test [5], in test [6], in test [7] and in test [8] was inactive.

On to `CS(=O)(=O)NCCCNCc1ccc(-c2ccc(-c3nc4ccc(F)cc4[nH]3)cc2)cc1`, for which the growth inhibition in test [1] was 97% (active); in test [4], 100% (active). For the same molecule, the inhibition is 17% in test [2] and -1% in test [3]. In addition, the outcome in test [5], in test [6], in test [7] and in test [8] was inactive.

On to `CC(C)c1ccc(NC(=O)c2ccc(C(=O)NC3CCN(CC4CCCCC4)C3)cc2)cc1` (stereo not given), for which the growth inhibition in test [1] is 26%; in test [4] it was 93% (active). Besides, the inhibition in test [2] is 35%; in test [3], 3%. Further, the result in test [5], in test [6], in test [7] and in test [8] was inactive.

As for `CC1(C)N=C(N)N=C(N)N1OCOc1cc(Cl)c(Cl)cc1Cl`, the growth inhibition in test [1] is 98% (active); in test [4] it was 96% (active). The figures for the inhibition in test [2] and in test [3] were 66% (active) and -3%, respectively. For the same molecule, the result in test [5], in test [6], in test [7] and in test [8] was inactive.

On to `COc1ccccc1-c1csc(C(=O)NCC2CCN(Cc3ccc(C(C)(C)C)cc3)C2)c1` (stereo not given), for which the growth inhibition in test [1] is 11%; in test [4], 93% (active). The inhibition in test [2] was 29%; in test [3], 0%. The outcome in test [5], in test [6], in test [7] and in test [8] was inactive.

Regarding `COc1ccc(CN2CCC(C(=O)Nc3cccc(-c4cccc(Cl)c4)c3)CC2)cc1O`, the growth inhibition is 0% in test [1] and 91% (active) in test [4]. The values for the inhibition in test [2] and in test [3] were 25% and -2%, respectively. In addition, the outcome in test [5], in test [6], in test [7] and in test [8] was inactive.

As to `CN1CCc2cc(NS(=O)(=O)c3ccc(-c4ccc(Cl)cc4)cc3)c(OCCCN3CCCCC3)cc2CC1`, the growth inhibition in test [1] was 100% (active); in test [4], 101% (active). The inhibition was 91% (active) in test [2] and 0% in test [3]. For the same molecule, the outcome in test [5], in test [6], in test [7] and in test [8] was inactive.

With `O=c1cc(NCCCNC2CCCc3c2cc(Cl)c(Cl)c3Cl)[nH]c2ccccc12` (stereo not given), the growth inhibition in test [1] was 64% (active); in test [4] it was 100% (active). In addition, the inhibition in test [2] was 6%; in test [3] it was -10%. The result in test [5], in test [6], in test [7] and in test [8] was inactive.

`CC(C)c1sc(-c2ccc(C(C)(C)C)cc2)nc1C(=O)NCCCN1CCCC1=O`: the results for the growth inhibition in test [1] and in test [4] were 92% (active) and 96% (active), respectively. Besides, the inhibition in test [2] is -2%; in test [3] it was 1%. Also, the outcome in test [5], in test [6], in test [7] and in test [8] was inactive.

For `O=C(NCCc1ccccc1)N(Cc1ccccc1-c1cccc(CNC2CCCC2)c1)C1CCN(Cc2ccccc2)CC1`, the growth inhibition in test [1] was 87% (active); in test [4], 95% (active). Besides, the results for the inhibition in test [2] and in test [3] were 31% and 5%, respectively. In addition, the result in test [5], in test [6], in test [7] and in test [8] was inactive.

`CC(C)CCN1CCCN(Cc2ccc(C(=O)Nc3ccc(C(C)(C)C)cc3)cc2)CC1`: the growth inhibition was 12% in test [1] and 92% (active) in test [4]. In addition, the inhibition in test [2] is 49%; in test [3], -1%. In addition, the result in test [5], in test [6], in test [7] and in test [8] was inactive.

For the molecule `COc1cc(C(=O)NC2CC(C)(C)N(C)C(C)(C)C2)ccc1-c1nc2cc(Cl)c(Cl)cc2[nH]1`, the growth inhibition in test [1] was 99% (active); in test [4] it was 100% (active). Also, the inhibition in test [2] is 69% (active); in test [3] it was 5%. Besides, the outcome in test [5], in test [6], in test [7] and in test [8] was inactive.

For `N#Cc1ccc2c(c1)CCN(CCC1CCC(NC(=O)/C=C/c3cnc4ccccc4c3)CC1)CC2` (stereo not given), the growth inhibition in test [1] is 21%; in test [4], 87% (active). The values for the inhibition in test [2] and in test [3] were 22% and -1%, respectively. Further, the result in test [5], in test [6], in test [7] and in test [8] was inactive.

Turning to `CCOc1cc(Cc2cnc(N)nc2N)cc(OCC)c1OCC`, the growth inhibition in test [1] is 0%; in test [4], 97% (active). The inhibition in test [2] was -1%; in test [3] it was 5%. In addition, the outcome in test [5], in test [6], in test [7] and in test [8] was inactive.

In the case of `COc1ccc(-c2ccc(NC(=O)c3ccc(C#N)cc3)cc2)cc1CN1CCCC1`, the growth inhibition was 51% (active) in test [1] and 95% (active) in test [4]. The figures for the inhibition in test [2] and in test [3] were 40% and 5%, respectively. The outcome in test [5], in test [6], in test [7] and in test [8] was inactive.

For the molecule `CS(=O)(=O)CCNC(=O)c1ccc(-c2cc3c(Nc4ccc5c(cnn5Cc5ccccc5)c4)ncnc3cn2)o1`, the growth inhibition in test [1] is 46%; in test [4], 97% (active). Besides, the inhibition is 6% in test [2] and -1% in test [3]. Besides, the outcome in test [5], in test [6], in test [7] and in test [8] was inactive.

Consider `CN(C)Cc1c(O)ccc2oc(Cc3ccccc3)cc12`, for which the growth inhibition in test [1] was 94% (active); in test [4] it was 99% (active). Also, the inhibition in test [2] and in test [3] was 0% in each case. Further, the outcome in test [5], in test [6], in test [7] and in test [8] was inactive.

In the case of `CC1CCc2sc(-c3nnc(SC(C)C(=O)N4CCCC4)o3)cc2C1` (stereo not given), the values for the growth inhibition in test [1] and in test [4] were 94% (active) and 93% (active), respectively. The values for the inhibition in test [2] and in test [3] were 1% and 2%, respectively. Moreover, the result in test [5], in test [6], in test [7] and in test [8] was inactive.

`CCC[C@@H]([C@@H](CC1CCCCC1)C(=O)N[C@H](C(=O)Nc1nccs1)C(C)(C)SCCOCCOCC)N(O)C=O`: the growth inhibition in test [1] was 97% (active); in test [4], 100% (active). Also, the inhibition in test [2] was 40%; in test [3], -5%. Besides, the outcome in test [5], in test [6], in test [7] and in test [8] was inactive.

As to `O=C(NC1CCC(N2CCC(c3ccccc3C(F)(F)F)CC2)CC1)c1cc2ccccc2[nH]1` (stereo not given), the growth inhibition in test [1] was 98% (active); in test [4], 100% (active). For the same molecule, the inhibition in test [2] was 80% (active); in test [3], -5%. The result in test [5], in test [6], in test [7] and in test [8] was inactive.

What is called inhibition is the drop in the measured response relative to a control, in per cent.
